# Test results from PMC4336329 (PLoS ONE, 2015).
# The whole screen tested about 310,000 compounds, of which about 2,200 (0.71%) showed an effect of 50% or more. The effect is printed as a negative number. What follows is part of a selection rich in strong results, with near analogues and random picks from the rest.
# Molecular target: human ether-à-go-go-related gene (hERG) potassium channel (human, UniProt Q12809)
# Assay: primary screen, population patch clamp on CHO cells stably expressing hERG; higher = less effect of the substance
# human ether-à-go-go-related gene (hERG) potassium channel, sequence (Q12809 whole entry, looked up): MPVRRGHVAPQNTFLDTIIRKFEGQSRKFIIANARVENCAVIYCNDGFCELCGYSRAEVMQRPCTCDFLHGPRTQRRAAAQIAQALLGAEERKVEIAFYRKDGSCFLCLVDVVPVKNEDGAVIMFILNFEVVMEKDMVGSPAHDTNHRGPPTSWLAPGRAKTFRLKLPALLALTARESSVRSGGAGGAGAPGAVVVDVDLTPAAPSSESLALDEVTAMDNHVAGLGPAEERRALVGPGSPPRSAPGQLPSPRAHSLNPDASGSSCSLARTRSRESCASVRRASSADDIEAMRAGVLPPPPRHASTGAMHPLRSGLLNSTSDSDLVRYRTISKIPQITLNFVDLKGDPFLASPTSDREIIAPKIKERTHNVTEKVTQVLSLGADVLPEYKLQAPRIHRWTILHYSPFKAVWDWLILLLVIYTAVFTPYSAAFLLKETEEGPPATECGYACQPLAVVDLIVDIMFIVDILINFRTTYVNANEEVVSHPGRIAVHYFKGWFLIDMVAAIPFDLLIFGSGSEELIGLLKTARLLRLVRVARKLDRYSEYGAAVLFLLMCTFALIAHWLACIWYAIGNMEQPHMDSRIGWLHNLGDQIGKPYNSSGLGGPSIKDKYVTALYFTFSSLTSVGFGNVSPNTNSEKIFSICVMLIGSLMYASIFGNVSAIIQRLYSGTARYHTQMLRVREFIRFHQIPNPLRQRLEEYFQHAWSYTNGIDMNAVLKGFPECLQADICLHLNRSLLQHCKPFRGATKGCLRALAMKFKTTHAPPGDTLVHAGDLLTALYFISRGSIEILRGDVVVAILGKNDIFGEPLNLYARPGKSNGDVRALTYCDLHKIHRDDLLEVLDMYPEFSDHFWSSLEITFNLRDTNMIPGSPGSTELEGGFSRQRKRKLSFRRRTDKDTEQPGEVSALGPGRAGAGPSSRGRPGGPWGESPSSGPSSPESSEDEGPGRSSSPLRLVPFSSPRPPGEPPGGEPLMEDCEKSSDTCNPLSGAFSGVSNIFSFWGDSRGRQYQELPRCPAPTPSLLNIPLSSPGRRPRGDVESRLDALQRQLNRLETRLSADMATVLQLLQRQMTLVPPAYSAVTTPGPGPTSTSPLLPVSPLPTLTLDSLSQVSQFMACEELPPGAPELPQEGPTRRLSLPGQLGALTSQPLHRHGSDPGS
row,Structure (SMILES),"hERG current change (%, negative = inhibition) at 1uM [%]"
1,O=C(Nc1ccnn1C1CCN(CCCc2ccccc2)CC1)c1ccccc1Cl,-87.3
2,O=C(CSc1nnnn1-c1ccc2c(c1)OCCO2)OC1CCCCC1,6.23
3,C/C(=N/NC(=O)c1ccc(Br)o1)c1ccc(C)o1,0.861
4,Cc1c(C#N)c2ccccc2n1CC(=O)NC(C)c1ccccc1 (stereo not drawn),4.94
5,O=C(NCCNC(=O)c1ccc(Cl)cc1Cl)c1cnccn1,6.54
6,Cc1ccc2nsnc2c1NC(=O)c1cccnc1Cl,15.1
7,CCCOc1ccc(N2C(=O)CC(NCCNc3ccc([N+](=O)[O-])cn3)C2=O)cc1 (stereo not drawn),-57.8
8,Cc1ccccc1Nc1nc(N)nc(COC(=O)c2cccc(S(=O)(=O)N(C)C)c2)n1,8.43
9,CCCn1c(=N)n(CC(O)c2ccc(C)cc2)c2ccccc21.Cl (stereo not drawn),-14.9
10,CCOC(=O)c1nnn(-c2nonc2N)c1-c1ccc(F)cc1,13.5
11,Cc1ccc2nc3nc(NCC4CCCO4)c(C(=O)NC4CCCC4)cc3c(=O)n2c1 (stereo not drawn),-83.8
12,CCOC(=O)c1sc(NC(=O)CCN2CCCCCC2)c(C(=O)OCC)c1C,10.6
13,O=C(NC12CC3CC(CC(C3)C1)C2)c1ccc(-c2cccc(Cl)c2)o1,21.9
14,CCOc1cc(CN2CCCC(CNC(=O)c3ccc(F)cc3)C2)ccc1OC (stereo not drawn),-17
15,COc1ccc(C)cc1S(=O)(=O)N(CC(=O)N1CCCC1)c1ccc(C)cc1,-25.1
16,CCC1CCCCN1CC(=O)c1c(C)[nH]c2ccc(OC)cc12 (stereo not drawn),-5.25
17,COc1ccc(-[n+]2c(-c3ccccc3)cc(-c3ccc(C)cc3)cc2-c2ccccc2)cc1.[O-][Cl+3]([O-])([O-])[O-],-52
18,COC(=O)/C=C\C(=O)Nc1cccc([N+](=O)[O-])c1,8.24
19,Cc1nn(CC(=O)N2CCOCC2)c(=O)c2nn(-c3ccccc3)c(C)c12,16.5
20,COc1ccc(-c2csc(NC(=O)CN3C(=O)NC4(CCCC4)C3=O)n2)cc1,1.42
21,CCN(Cc1ccc(O)cc1)CC1CCCN(CCc2cccc(F)c2)C1 (stereo not drawn),-8.8
22,COc1ccc(S(=O)(=O)NCC2CCCN(C(=O)c3cccnc3C)C2)cc1 (stereo not drawn),14
23,c1ccc(Cn2c3ccccc3c3nnc(SCCN4CCCCC4)nc32)cc1,-6.31
24,O=c1oc(-c2ccco2)nc2sc3c(c12)CCCC3,11.5
25,C=CCn1c(COc2ccc(Cl)cc2)nnc1SCC(=O)N/N=C/c1cccc(O)c1,4.13
26,Cc1ccccc1OCCN=Cc1c(O)n(C)c(=O)n(C)c1=O,10.2
27,CC1CCN(CCCn2c(SCC(=O)Nc3ccccc3Cl)nc3ccccc3c2=O)CC1,-34.1

row,Structure (SMILES),"hERG current change (%, negative = inhibition) at 1uM [%]"
1,CCN(CC)CCNCC(O)(c1ccc(Cl)cc1)c1ccc(Cl)cc1,-84.4
2,O=C(CSc1ccc2nnc(-c3ccccc3)n2n1)NCc1ccco1,-65.8
3,CCc1ccc(CN(C)C(=O)c2cc(COc3cccc(C(F)(F)F)c3)on2)nc1,6.84
4,CN1CCCN(C(=O)c2ccc(Br)s2)CC1,1.6
5,CCN(C(=O)c1cccs1)c1nc(-c2ccc(OC)cc2)cs1,13.4
6,Cc1ccc2c(c1)NC(=O)C(CC(=O)NCCCN1CCc3ccccc3C1)O2 (stereo not drawn),-58.5
7,CCCCCC(=O)Nc1cccc(-c2nc3ncccc3o2)c1,0.93
8,COc1ccccc1-c1noc(CSc2nc(C)cc(=O)[nH]2)n1,19.4
9,CC[n+]1ccccc1/C=C/Nc1ccccc1.[I-],-5.67
10,COc1cc(C(=O)NC2CCN(Cc3nnnn3Cc3ccc(F)cc3)CC2)cc(OC)c1OC,3.89
11,Cl.OC(COCc1ccc(Cl)cc1)CN1CCN(c2ccccn2)CC1 (stereo not drawn),-24.9
12,CC(C)Cn1c(-c2ccc(F)cc2)n[nH]c1=S,11.6
13,CC1(C)CC(c2nc(-c3ccc([N+](=O)[O-])cc3)cs2)CCO1 (stereo not drawn),9.08
14,COc1ccc2oc(=O)cc(CN3CCN(Cc4ccc(OC)c(OC)c4OC)CC3)c2c1,-2.05
15,CC(C)CC(=O)Nc1cc2nn(-c3ccccc3)nc2cc1Cl,-0.947
16,Cc1cc(C)c2c(N)c(C(=O)NNC(=O)c3ccccc3)sc2n1,12.8
17,Cc1ccccc1Nc1nc2nonc2nc1N1CCOCC1,6.45
18,Br.CCCCN1C2=NCCCN2c2ccccc21,-6.43
19,COc1ccccc1NC(=O)COC(=O)/C=C/c1ccc2c(c1)OCO2,9.01
20,O=C(C[n+]1ccc(C(=O)N/N=C/c2ccc(Cl)cc2Cl)cc1)c1ccccc1.[Br-],-63.3
21,COc1cccc(CN2CCCN(S(=O)(=O)c3ccc(Br)cc3)CC2)c1,-22.3
22,COc1ccccc1NC(=O)CSc1nnc(C2CCCCC2)n1-c1ccccc1,2.23
23,COc1ccc(CN(C)CC(=O)Nc2cccc(S(=O)(=O)N(C)c3ccccc3)c2)c(OC)c1,-25
24,CCCn1c(=O)c(C(=O)c2ccccc2)nc2ccccc21,-0.484
25,ON1C2CCCCC2N(O)C1c1c(F)c(F)c(F)c(F)c1F (stereo not drawn),17.7
26,O=C(Nc1ccccc1N1CCN(C(=O)c2ccc(Cl)cc2)CC1)c1cccc([N+](=O)[O-])c1,-65.2
27,Cc1ccc(C(=O)N(C)Cc2ccc(N3CCOCC3)cc2)cc1S(=O)(=O)NCc1ccccc1,1.2
